High-throughput results from PubChem.
A selection: hits, their analogues and other compounds. The true share with any hit is near 2.3%.
PLCb3 inh – inhibitors of human phospholipase C beta3 | Q01970 | actives 0.18% (n = 370,000) | Purified PLC-beta3, fluorogenic substrate, fluorescence | inhibition, % at 12.2 µM | AID 720704; in the data active = inhibition above about 11%;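 also: 0% = median of compound wells on plate and 100% = full blocker control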
MBD2 DNA inh – MBD2-methylated oligo binding inhibition. inhibition, % at 4.4 µM. TR-FRET, MBD2 binding to methylated oligonucleotide. actives 0.31% (n = 370,000). AID 686964. Q9UBB5; in the data active = inhibition above about 13%
PLCg1 inh – PLC-gamma1 (human) inhibition, primary screen | AID 720700 | inhibition, % at 12.2 µM | P19174 | actives 0.84% (n = 370,000) | purified PLC-gamma1, fluorogenic substrate, fluorescence
Target sequence (P19174 whole entry, looked up): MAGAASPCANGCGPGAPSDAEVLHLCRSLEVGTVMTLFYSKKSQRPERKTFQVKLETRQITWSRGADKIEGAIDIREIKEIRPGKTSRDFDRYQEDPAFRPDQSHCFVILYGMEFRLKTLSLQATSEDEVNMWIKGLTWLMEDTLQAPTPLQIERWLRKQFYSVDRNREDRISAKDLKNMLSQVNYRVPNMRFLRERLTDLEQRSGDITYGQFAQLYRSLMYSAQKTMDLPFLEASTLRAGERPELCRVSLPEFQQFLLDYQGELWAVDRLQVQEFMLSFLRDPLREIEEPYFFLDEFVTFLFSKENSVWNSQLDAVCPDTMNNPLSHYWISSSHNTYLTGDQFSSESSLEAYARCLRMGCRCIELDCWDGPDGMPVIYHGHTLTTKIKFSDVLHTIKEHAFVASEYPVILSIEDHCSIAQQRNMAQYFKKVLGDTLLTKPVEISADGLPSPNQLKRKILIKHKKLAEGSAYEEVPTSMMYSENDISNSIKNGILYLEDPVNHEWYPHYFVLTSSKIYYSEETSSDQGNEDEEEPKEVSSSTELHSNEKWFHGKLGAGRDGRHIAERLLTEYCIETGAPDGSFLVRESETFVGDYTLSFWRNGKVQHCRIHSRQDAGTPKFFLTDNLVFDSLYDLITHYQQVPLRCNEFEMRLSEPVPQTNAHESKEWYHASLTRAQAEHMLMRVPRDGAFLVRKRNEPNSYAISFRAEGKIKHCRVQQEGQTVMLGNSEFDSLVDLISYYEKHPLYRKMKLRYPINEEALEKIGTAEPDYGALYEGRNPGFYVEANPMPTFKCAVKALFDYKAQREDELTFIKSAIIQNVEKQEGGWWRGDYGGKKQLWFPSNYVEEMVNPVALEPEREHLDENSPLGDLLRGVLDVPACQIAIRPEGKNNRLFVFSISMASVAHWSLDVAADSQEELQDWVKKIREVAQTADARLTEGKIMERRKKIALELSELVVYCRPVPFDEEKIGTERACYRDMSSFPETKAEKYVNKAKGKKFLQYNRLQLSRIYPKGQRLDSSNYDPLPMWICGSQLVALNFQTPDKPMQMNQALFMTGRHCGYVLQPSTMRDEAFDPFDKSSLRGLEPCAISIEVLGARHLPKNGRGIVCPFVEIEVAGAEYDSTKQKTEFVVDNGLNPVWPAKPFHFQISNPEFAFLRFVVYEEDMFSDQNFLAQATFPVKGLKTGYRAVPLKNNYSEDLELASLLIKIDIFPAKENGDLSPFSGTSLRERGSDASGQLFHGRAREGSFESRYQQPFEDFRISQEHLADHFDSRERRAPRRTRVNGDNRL
LEDGF integ inh – blocks HIV-1 LEDGF/p75-dependent DNA integration; actives 0.64% (n = 370,000); TR-FRET IN-LEDGF/p75 DNA integration, Eu/Cy5; inhibition, % at 3.7 µM;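 active = inhibition above the screen-wide mean plus 3 SD, cut at about 13% in these data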;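 also: signal is the Cy5 over europium emission ratio at 671 and 618 nm; 0% = plate median of compound wells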
UHRF1 binding – human UHRF1 methylated DNA binding inhibitors | actives 0.75% (n = 370,000) | UHRF1 binding to methylated oligo, TR-FRET | inhibition, % at 4.4 µM | Q96T88 | AID 687016; in the data active = inhibition above about 21%;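 also: UHRF1 SRA domain binding a hemimethylated CpG hairpin DNA probe; 0% = median of test compound wells and 100% = reference inhibitor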
PLCgamma1 ctr – PLC-gamma1 inhibition, counter-screen for PLC-beta3 hits; shares compounds with PLCg1 inh; inhibition, % at 12.3 µM; purified PLC-gamma1, fluorogenic substrate, fluorescence; actives 3.1% (n = 3,300)
PLCb3 confirm – confirmation of human PLC-beta3 inhibitors; shares compounds with PLCg1 inh; purified PLC-beta3, fluorogenic substrate fluorescence; inhibition, % at 12.3 µM; actives 1% (n = 3,300); AID 743261; in the data active = inhibition above about 11%
* marks the source's active call; other numbers are inactive results; · = no result shown. Rule as the data show it, unless noted: active = inhibition above about 9.5%; inactive = the rest.

SMILES	PLCb3 inh	MBD2 DNA inh	PLCg1 inh	LEDGF integ inh	UHRF1 binding	PLCgamma1 ctr	PLCb3 confirm
O=C(NCC(c1ccccc1)c1ccccc1)[C@H](Cc1ccccc1)NC1(C(=O)NC2CCCCC2)CCOCC1	3.2	-2.7	13.8*	3.1	3.4	1.9	5.0
Cc1c(C(=O)OCC(=O)c2c(N)n(CC(C)C)c(=O)n(C)c2=O)oc2ccccc12	46.1*	-4.1	3.6	-0.3	-1.6	-6.1	-4.3
O=C(NCCCN1CCOCC1)C(=O)NCCc1ccccc1	5.0	-2.2	12.0*	-1.9	2.5	-4.0	-0.4
O=C(O)c1[nH]c2ccccc2c1C(c1cc(Cl)cc([N+](=O)[O-])c1O)c1c(C(=O)O)[nH]c2ccccc12	-6.5	-3.7	16.1*	14.4*	-0.1	31.3*	-0.9
CC(=O)c1ccc(OCC(O)CN2CCN(CC(O)COc3ccc(C(C)=O)cc3)CC2)cc1 (centres undefined)	2.6	0.8	3.9	0.5	-0.8	·	·
CCOc1ccc(/C=C2\CCC(C3CCCC3)C2=O)cc1OC (centres undefined)	-5.0	2.1	-0.3	2.4	0.3	·	·
N#Cc1ccc(C23CC4(C2)[C@H](CN(Cc2ccc(-c5ccccc5)cc2)[C@@H]4c2ccccc2)C3c2ccc(Cl)nc2)cc1 (some centres undefined)	2.8	-2.5	13.0*	3.7	7.4	-9.9	-14.8
COc1ccc(CCN(C)C(=O)CN2C(=O)NC3(CCCc4ccccc43)C2=O)cc1OC (centres undefined)	-4.3	-1.2	12.5*	5.9	3.3	-7.7	-73.6
CCCCC(=O)Nc1ccc(N2CCCC2)cc1	-12.9	-11.5	-14.2	-1.2	-0.6	·	·
Cc1cc2oc3c(c(=O)c2cc1C)C(c1ccc(F)cc1)N(CCCN1CCOCC1)C3=O (centres undefined)	-25.7	3.3	-19.6	3.5	-1.5	·	·
CN(C(=O)COc1cccc(C#N)c1)C1CCS(=O)(=O)C1 (centres undefined)	-4.1	-0.8	11.2*	0.0	0.2	5.3	6.1
C[C@@H]1ON(C)[C@H]2C[C@H]3c4[nH]c5c(-c6ccc7c(c6)OCO7)cccc5c4CCN3C[C@@H]12	-8.5	2.6	-10.6	-1.9	-1.2	·	·
C=CCN1[C@@H](C)COc2cc(F)ccc2S1(=O)=O	-3.2	6.2	-1.4	-3.9	-1.1	·	·
S=C(NCc1ccco1)Nc1cc(-c2ccccc2)[nH]n1	-5.6	5.5	9.6*	10.1	28.9*	-4.6	-5.1
COc1ccc(S[C@]2(C(=O)NCCc3ccccc3)CC(=O)N[C@@H]2c2ccc(OC)cc2)cc1	7.5	-4.6	5.1	9.5	3.8	·	·
Cc1csc(Nc2nc(N)c(C(=O)Nc3ccccc3)o2)n1	10.7*	3.0	13.7*	4.3	2.1	-0.7	4.4
O=C(NCCc1ccccc1)C1CCCN1S(=O)(=O)c1ccccc1 (centres undefined)	-1.4	-1.4	2.7	-2.2	4.2	·	·
N#Cc1ccccc1S(=O)(=O)N1CCN(CC(O)CN2CCOCC2)CC1 (centres undefined)	0.4	-2.1	9.7*	0.9	4.4	-4.2	1.3
O=C(Nc1ccc(Br)cc1)OC1CC2CC1[C@H]1CCCCN1[C@H]2Cc1ccccc1 (some centres undefined)	-3.4	-1.5	-5.4	-4.5	0.2	·	·
COc1ccc(NC(=O)CN(c2ccc(OC)c(Cl)c2)S(=O)(=O)c2ccccc2)c(OC)c1	-4.2	-1.8	10.7*	9.4	-0.3	-2.8	0.9
CCCCCCCCCC(=O)O	6.4	1.0	4.0	0.6	-3.1	·	·
C=CC[C@@H](Cc1ccc(F)cc1)C(=O)OC[C@@H]1CCCN1C(=O)[C@H](CC=C)CC(=O)N(CCO)Cc1ccccc1	8.1	-2.6	10.5*	1.8	2.1	-8.7	-4.0
CCOC(=O)Cn1cc(CN2C(C(=O)OC)CN(Cc3ccc(F)cc3)CCS2(=O)=O)nn1 (centres undefined)	2.6	3.6	1.0	5.3	14.3	·	·
CCOC(=O)CC[C@@]1(C(=O)OCC)C[C@@H](CC(=O)NCc2cccs2)C(=O)N2CCCC=C21	-0.3	0.9	-1.1	-5.0	-0.1	·	·
O=C(NCCCN1CCOCC1)C(=O)NCc1ccccc1	-4.9	3.2	-2.2	0.1	3.5	·	·
SMILES	PLCb3 inh	MBD2 DNA inh	PLCg1 inh	LEDGF integ inh	UHRF1 binding	PLCgamma1 ctr	PLCb3 confirm
Cn1cccc1C(=O)N1CCN(S(=O)(=O)c2cccs2)CC1	1.4	3.1	-0.8	1.8	2.1	·	·
O=C(NN=C1CCCCCC1)c1cccnc1	3.4	-0.7	0.1	1.5	-0.5	·	·
CC(C)(C)CC(C)(C)NC(=S)Nc1ccc(S(=O)(=O)N2CCOCC2)cc1	4.2	1.3	1.5	-1.2	0.2	·	·
CCOc1ccc(-c2cc(C(=O)OC)c3n(c2=O)CCC3)cc1	-63.1	2.6	-49.9	0.7	-0.9	·	·
O=C(NC1CCCCN(Cc2cccc(C(F)(F)F)c2)C1=O)c1c(F)cccc1F (centres undefined)	0.7	2.9	-0.6	0.4	-1.7	·	·
COCCN1C(=O)c2oc3cc(C)c(C)cc3c(=O)c2C1c1cccc(O)c1 (centres undefined)	-0.9	0.9	14.9*	0.5	-1.4	-7.9	-2.2
CCOC(=O)C(Cc1ccc(NC(=O)/C(=C\c2ccccc2)NC(=O)c2ccccc2)cc1)N1C(=O)c2ccccc2C1=O (centres undefined)	-12.2	-3.5	-10.5	3.3	3.0	·	·
Cc1cccc(NC2=C(Cl)C(=O)OC2OC(C)C)c1 (centres undefined)	6.6	-0.8	10.4*	0.5	5.3	6.5	0.7
O=C(NCCCN1CCOCC1)c1ccccc1	5.5	1.6	11.9*	-1.6	0.0	-2.3	2.2
CNc1c(NS(=O)(=O)c2ccc(OC)c(Cl)c2)c(=O)oc2ccccc12	-1.4	-6.1	10.9*	-2.1	0.1	-9.2	-5.4
CCC(C)n1c(SCC(=O)NCc2ccco2)nnc1-c1cccc(S(=O)(=O)N2CCOCC2)c1 (centres undefined)	2.9	-2.0	12.4*	1.9	-1.7	-7.9	-6.2
O=C(NCCc1ccccc1)C(=O)NN=C1CCCC1	2.6	6.3	9.7*	1.9	5.6	-3.0	-1.5
CCCCCCCCN1C(=O)[C@@H](CC(=O)NCc2cccs2)C[C@@]2(C(=O)OC)C1=C[C@H](C(C)C)O[C@@H]2C1CC1	-0.5	-2.3	-0.1	1.8	-1.0	·	·
COc1cccc(-c2ccc3ncnc(NCc4ccc5c(c4)OCO5)c3c2)c1	11.8*	-2.5	10.9*	-2.1	4.3	-8.3	-4.9
C=C(C)Cn1c(SCC(=O)NN=Cc2c(O)ccc3ccccc23)nnc1-c1ccc(Br)cc1	-8.7	0.6	-4.5	-3.4	-5.1	·	·
O=S(=O)(Nc1ccc(C(O)(C(F)(F)F)C(F)(F)F)cc1)c1cccc2cccnc12	-1.6	-1.8	10.0*	0.4	-4.0	-1.9	-3.6
CC(C)(C)c1ccc(OC(=O)c2ccc3nsnc3c2)cc1	-1.0	3.5	-0.3	-4.7	2.4	·	·
Clc1ccc(-n2c(SCc3cccc4ccccc34)nnc2-c2cccnc2)cc1	1.4	-2.0	2.8	2.5	1.9	·	·
COc1ccnc2c1c(=O)n(Cc1ccccc1Cl)c(=O)n2C	-3.6	-0.3	0.5	1.5	-0.2	·	·
Cc1ccc(S(=O)(=O)c2ccc(Cl)cc2)cc1S(=O)(=O)NC(C)C(=O)O (centres undefined)	-1.9	-3.4	10.2*	-3.2	6.1	-5.6	-3.3
COCc1nnc(NC(=O)c2ccc(NC(C)=O)cc2)s1	14.0*	-3.6	3.9	1.7	2.3	-6.4	-1.4
O=C(C[n+]1cc(-c2ccccc2)n2c1CCC2)Nc1nc(-c2ccc(F)cc2)cs1	-0.5	-1.7	3.6	-4.1	-1.9	·	·
